# From PubChem BioAssay AID463173 (ICCB-Longwood Screening Facility, Harvard Medical School, 2010)
# The campaign covered roughly 52,000 compounds. About 4,300 (8.3%) were called active. Rule as the data show it: active = survival mostly below about 52% (no sharp cut-off); inactive = mostly above about 56%. Only a selection was taken, and actives are over-represented in it overall.
# Tested on: DeltatarO mutant
# Experiment: S. aureus survival, RN4220 and DeltatarO strains – OD600, teichoic acid synthesis inhibitors, primary screen (AID 463173)
# Settings: S. aureus RN4220 wild type/DeltatarO growth, OD600, 18 h, active compounds read low, screened at 18.75 µg/mL (by protocol)
row,Compound,survival
1,Cc1ccccc1NC(=O)NCCc1c[nH]c2ccccc12,47% (inactive)
2,O=S(=O)(Nc1ccc(C(F)(F)F)cc1)c1ccc2c(c1)OCCO2,69% (inactive)
3,O=C(CSc1cn(CC(=O)N2CCCCC2)c2ccccc12)Nc1ccccc1F,70% (active)
4,COc1ccc(NC(=O)c2ccc(NC(=O)CCS(=O)(=O)c3cccs3)cc2)cc1OC,50% (inactive)
5,Cc1ccc(Cn2ccnc2SCC(=O)Nc2nnc(C)s2)cc1,55% (inactive)
6,C=Cc1ccc(Cn2c(C)c(CNCCc3ccccc3C)c(C(=O)O)c2C)cc1,53% (inactive)
7,Cc1cccc(C)c1-n1ncc(C(=O)N2CCN(c3ccccn3)CC2)c1C1CCN(C(=O)OC(C)(C)C)CC1,81% (inactive)
8,Cc1nn(C(=O)COc2ccccc2)c(C)c1Sc1ccccc1,115% (inactive)
9,Cc1cc(C)cc(-n2c(SCC(=O)N3CCC(C)CC3)nc3c([nH]c4ccccc43)c2=O)c1,17% (active)
10,COc1ccc(C(=O)/C=C/c2cn(CC(O)CN3CCc4ccccc43)c3ccccc23)cc1OC (centres undefined),68% (inactive)
11,Cc1ccc2nc(/C(C#N)=C/c3ccc(-c4cccc(Cl)c4)o3)[nH]c2c1,6% (active)
12,Cc1ccc(Cn2ccn(Cc3ccc(C)cc3)c(=O)c2=O)cc1,97% (inactive)
13,O=C(CCn1cccn1)NCc1ccc(Cl)cc1,73% (inactive)
14,CCc1cccc(-n2nnc(-c3nsc(NC(=O)c4cccs4)n3)c2C)c1,-5% (active)
15,CC(=O)N1CCc2c(sc3c2c(=O)n(-c2ccccc2Cl)c(=O)n3Cc2cccc(C)c2)C1,74% (inactive)
16,CC1CCCN(C(=O)c2cc3c(Cl)nc4ccccc4c3s2)C1 (centres undefined),-5% (active)
17,Cc1oc(-c2cccc(Cl)c2)nc1CN1CCC(C(=O)NCc2ccc(F)cc2)CC1,124% (inactive)
18,Cc1nc2nc(NC(=O)c3ccc(Cl)cc3)[nH]n2c(=O)c1Cc1ccccc1,105% (inactive)
19,CC1=CCC2(CO)COC(c3ccccc3O)C1C2 (centres undefined),90% (inactive)
20,CCCCCOC(=O)CSc1ncnc2c1sc1nc(N3CCOCC3)c3c(c12)CCCC3,71% (inactive)
21,Cn1c(=O)n(CCc2ccccc2)c(=O)c2c1nc1n2CCN1c1ccc(Cl)cc1,76% (inactive)
22,COc1ccccc1C(=O)Nc1ccc2nc(N3CCC(C)CC3)cc(C)c2c1,3% (active)
23,Cc1cccc(NC(=O)c2c(NC(=O)c3ccco3)sc3c2CCC(C)C3)c1 (centres undefined),53% (inactive)

row,Compound,survival
1,COc1ccc(-c2nc(-c3ccccc3)c(-c3ccccc3)[nH]2)cc1Br,59% (inactive)
2,O=C(NCc1ccccc1)C(=O)NCC(c1ccco1)S(=O)(=O)c1ccccc1 (centres undefined),76% (inactive)
3,CCOCCCNC(=O)c1c[nH]c2ccc(S(=O)(=O)N(C)c3ccc(Cl)cc3F)cc2c1=O,124% (inactive)
4,Cc1cc(C)n(CC(C)O)c(=O)c1C#N (centres undefined),108% (inactive)
5,FC(F)(F)c1cccc(N2CCN(c3nc4ccccc4n4cnnc34)CC2)c1,25% (active)
6,O=C(NC1C2CCCC1CN(C1CC1)C2)c1ccc(Cl)cc1 (centres undefined),84% (inactive)
7,CCN(CC)CCNC(=O)c1ccc(-n2c(-c3ccccc3)cc3c2CCCC3)cc1,8% (active)
8,Cn1cnc(S(=O)(=O)N2CCC(C(=O)Nc3ccc(F)cc3F)CC2)c1,91% (inactive)
9,CCC(C)Sc1oc(-c2ccco2)nc1S(=O)(=O)c1ccc(Cl)cc1 (centres undefined),49% (active)
10,O=C(CSc1nc2c([nH]c3ccccc32)c(=O)n1-c1ccccc1F)Nc1cccc(C(F)(F)F)c1,74% (inactive)
11,Cc1cccc(N2CCn3c2nc2c3c(=O)n(CCCc3ccccc3)c(=O)n2C)c1,76% (inactive)
12,O=C(c1cccn1-c1nnc(N2CCCCC2)s1)N1CCN(c2ccc(Cl)cc2)CC1,69% (inactive)
13,Cc1cccc2sc(N(Cc3cccnc3)C(=O)CCS(=O)(=O)c3ccccc3)nc12,89% (inactive)
14,COc1cccc(OCCn2c(-c3ccc(Br)cc3)nc3ccccc3c2=O)c1,82% (inactive)
15,N#Cc1cnc(SCCc2ccccc2)nc1N,81% (inactive)
16,Cn1c(SCc2ccc(F)cc2)nc2ccc(C(=O)NCc3ccccc3)cc21,49% (inactive)
17,CCCN(CCC)S(=O)(=O)c1ccc(C(=O)N2CCC(=O)c3ccccc32)cc1,94% (inactive)
18,CCOc1ccc(NC(=O)Cn2c(CCC(=O)O)ccc2-c2ccc(C)cc2)cc1,65% (inactive)
19,Cc1ccccc1-c1nnc(SCC(=O)N2CCCCC2)o1,64% (inactive)
20,CCC(CC)C(=O)Nc1ccc(C(=O)OCc2cc(=O)n3nc(C4CC4)sc3n2)cc1,80% (inactive)
21,COc1ccccc1N1CCN(S(=O)(=O)c2c(C)sc3ncn(CC(=O)Nc4ccc(C)cc4Br)c(=O)c23)CC1,73% (inactive)
22,CC1CCCN(CCCNC(=O)c2cc3c(Cl)nc4ccccc4c3s2)C1 (centres undefined),125% (inactive)
23,CCOC(=O)c1scc(-c2ccccc2)c1S(=O)(=O)Nc1ccc(N(C)C)cc1,86% (inactive)

row,Compound,survival
1,CCCCN(C)CCNC(=O)c1cc2c(=O)n(C)c3ccccc3c2n1C,90% (inactive)
2,Cc1ccc(NC(=O)C2CCCN2S(=O)(=O)c2ccc3nc(-c4ccccc4)[nH]c3c2)cc1C (centres undefined),92% (inactive)
3,Cc1ccc(CNC(=O)CCS(=O)(=O)c2ccc3c(c2)CC(C)N3C(=O)C2CC2)cc1 (centres undefined),91% (inactive)
4,CCc1nn(CC(=O)NCc2ccco2)c(=O)c2cc3cc(F)ccc3n12,104% (inactive)
5,CCC1=Nc2cc(C(=O)N3CCC(C)CC3)ccc2Sc2ccc(C)cc21,-4% (active)
6,COc1ccc(NC(=O)C2CCCN(S(=O)(=O)c3ccc4[nH]c(=O)ccc4c3)C2)cc1Cl (centres undefined),82% (inactive)
7,Cc1ccc(S(=O)(=O)N(CC(=O)NCCSc2ccc(Cl)cc2)c2cccc(Cl)c2)cc1,112% (inactive)
8,COc1cc(NC(=O)c2cc3ccccn3n2)cc(OC)c1OC,69% (inactive)
9,Cc1ccc(-n2c(SCC(=O)NCc3ccccc3)nc3n[nH]c(C)c3c2=N)cc1Cl,-5% (active)
10,Cc1cc(=O)n(Cc2ccccc2)c(=O)n1Cc1ccccc1,89% (inactive)
11,CCc1nnc(SC(CC)C(=O)Nc2cc(C)ccc2C)c2cc3occc3n12 (centres undefined),79% (inactive)
12,Cc1ccc(NC(=O)Nc2cn(CC(C)C)c(=O)c3ccccc23)cc1N(C)C,78% (inactive)
13,O=C(COC(=O)c1cc(-c2cccs2)nc2ccccc12)c1ccccc1,45% (inactive)
14,COc1ccc(S(=O)(=O)N(CCc2ccccc2)CC(=O)Nc2cc(C)ccc2C)cc1,48% (inactive)
15,N#Cc1ccc(-c2cccnc2)n(CC(=O)N2CCOCC2)c1=O,106% (inactive)
16,COCCN(Cc1ccc(C)c(Br)c1)S(=O)(=O)c1ccc2[nH]c(=O)ccc2c1,20% (active)
17,O=c1oc2ccccc2cc1-c1cn2cc(Cc3cc(Cl)ccc3Cl)sc2n1,52% (active)
18,COc1ccccc1C(=O)Nc1nc(-c2ccccc2)ns1,45% (active)
19,O=C(Nc1c2c(nn1-c1ccc(Cl)cc1)CS(=O)(=O)C2)c1ccc(Br)cc1,52% (active)
20,Cc1ccc(C(=O)Nc2c(C)nc3ccccn3c2=O)cc1,74% (inactive)
21,O=C(NCC(c1cccnc1)N1CCc2ccccc2C1)C(=O)Nc1ccccc1F (centres undefined),75% (inactive)
22,Cc1cc(N(C)Cc2ccccc2)n2nc(-c3ccc(C(C)(C)C)cc3)nc2n1,39% (active)
23,CCN1Cc2cccc(C(=O)Nc3ccc(F)cc3)c2C1=O,129% (inactive)

row,Compound,survival
1,COc1ccc(S(=O)(=O)N2CCC(c3nc4ccccc4s3)CC2)cc1OC,86% (inactive)
2,CCN(C(=O)CSc1ncc(S(=O)(=O)c2ccc(C)c(Cl)c2)c(=O)[nH]1)c1cccc(C)c1,99% (inactive)
3,Cc1ccccc1NC(=O)CSc1nc(-c2cccs2)nc2cc(=O)[nH]n12,93% (inactive)
4,CN(C)S(=O)(=O)c1ccc(C(=O)Nc2c(C(=O)Nc3ccc(F)cc3)oc3ccccc23)cc1,73% (inactive)
5,O=C(NC1CCN(C(=O)NC2CCCCC2)CC1)c1ccc(F)cc1,85% (inactive)
6,CC(=O)C1=C(c2ccc(Cl)c(Cl)c2)N(C(C)=O)n2c(nnc2-c2ccccc2)S1,94% (inactive)
7,CCOc1ccc2nc(NC(=O)c3nc(SC)ncc3Cl)sc2c1,95% (inactive)
8,O=C(CCN1N=C(c2ccccc2)CCC1=O)NCCc1ccc(Cl)cc1,122% (inactive)
9,CCOCCc1nn2c(=O)cc(COC(=O)c3ccc(NC(=O)c4cccs4)cc3)nc2s1,112% (inactive)
10,CCCN1C(=O)C(O)(CC(=O)c2ccc(OC)c(OC)c2)c2ccccc21 (centres undefined),146% (inactive)
11,O=C(Nc1ccc2nc(SCCOc3ccccc3Cl)sc2c1)c1ccco1,14% (active)
12,Cn1cnc(S(=O)(=O)N2CCCC(C(=O)NCc3ccccc3Cl)C2)c1 (centres undefined),99% (inactive)
13,Cc1cc(C)c2c(=O)cc(C(=O)Nc3nc4ccc(F)cc4s3)oc2c1,61% (inactive)
14,C#CCn1c(/C=C/c2ccc(Cl)cc2)nc2ccccc21,10% (active)
15,COc1ccc(-n2nc3c(N4CCCC(C(=O)NCCc5ccccc5C)C4)nnc(C)c3c2C)cc1 (centres undefined),70% (inactive)
16,O=C(Nc1ccc2c(c1)CCC2)C1CCN(c2ccc(S(=O)(=O)N3CCCC3)cc2)CC1,103% (inactive)
17,COc1ccc(N(Cc2cc3cccc(C)c3[nH]c2=O)C(=O)c2cccc(Cl)c2)cc1,67% (inactive)
18,O=C(c1ccc(F)cc1)N1CCC(c2nc3ccccc3o2)CC1,83% (inactive)
19,Cc1nn(-c2ccccc2)c2sc(C(=O)N(CC(=O)NC3CCCC3)C3CC3)cc12,78% (inactive)
20,CCCCOc1ccc(C(=O)N2CCN(CCc3ccccn3)CC2)cc1,51% (inactive)
